# Values joined by “and” are separate entries in the source; they are usually repeats but may differ in a detail not shown here. Identical values can stand only once. Results filed as inconclusive are left out. A structure can be active in one record and inactive in another. Active and inactive are the calls of the source. The call rests on the fitted dose curve; in most records, active means well fitted cell-killing curve with a large enough effect in the repeat runs; inconclusive means weak or mixed curves; inactive means no such curve, though single readings can be large or run the other way.
# Experiment: qHTS assay for identifying genotoxic compounds that show differential cytotoxicity against isogenic chicken DT40 cell lines with known DNA damage response pathways - Rad54/Ku70 mutant cell line (AID 743015); further: nearly all actives have a fitted effect of over 60% in size
# Conditions: DT40 Rad54/Ku70 mutant viability, CellTiter-Glo, 40 h; series mostly up to 66.8 µM; activity change, negative = cytotoxicity: at the top concentration
# Description: National Center for Advancing Translational Sciences [NCATS]
# NIH Chemical Genomics Center [NCGC]
# U.S. Environmental Protection Agency [EPA]
# National Institutes of Environmental Health Sciences [NIEHS]
# National Toxicology Program [NTP]
# U.S. Food and Drug Administration [FDA]
# DNA repair pathways play a critical role in cellular homeostasis by repairing DNA damage induced by endogenous processes and xenobiotics. Isogenic chicken DT40 cell lines deficient in different DNA repair pathways can be used to identify genotoxic compounds and aid in characterizing the nature of the DNA damage induced. Two DNA repair-deficient cell lines with disrupted genes, Rad54/Ku70 or Rev3, were used to screen the Tox21 10K compound library. Possible genotoxicity was based on the presence of a significant increase in cytotoxicity in one or more of the DNA repair-deficient cell lines compared to that observed in the parental DNA repair-proficient cell line. CellTiter Glo viability assay (Promega, Madison, WI) was used to measure cell viability in these cells after compound treatment. This assay includes the data from the Rad54/Ku70 mutant cell line.
# Tox21 Assay Protocol Summary:
# 300 DT40 mutant cells in 5 uL/well were dispensed into white, solid-bottom 1536-well plates using a Multidrop Combi (ThermoFisher Scientific, Waltham, MA) dispenser. After the assay plates were incubated at 37 C/5% CO2 for approximately 0.5 hour, 23 nL of compounds dissolved in DMSO, positive controls or DMSO only was transferred into the assay plate by a pintool work station (Kalypsys, San Diego, CA). The assay plates were incubated at 37 C/5% CO2 for 40 hours. After 5 uL per well of CellTiter-Glo reagent was added into each well of the assay plates, the plates were incubated for 30 min at room temperature and the luminescence intensity of the plates was measured using a ViewLux (PerkinElmer, Shelton, CT) plate reader.
# On the % scale 0 is the no-effect control and ±100 the full control effect; potency means the concentration at half of the fitted maximal effect.
Compound,"activity change, negative = cytotoxicity",Potency
N[C@@H]1CONC1=O,-5.05% (inactive),
Cc1cccc([N+](=O)[O-])c1C(=O)O,-0.519% (inactive),
CC1COc2c(N3CCN(C)CC3)c(F)cc3c(=O)c(C(=O)O)cn1c23 (stereo not given),2.42% (inactive),
COc1ccc(CCN(C)CCCC(C#N)(c2ccc(OC)c(OC)c2)C(C)C)cc1OC (stereo not given),,29.8 µM (active) and 61 µM (active)
NNCCc1ccccc1,-28.1% [at 30.7 µM] (inactive),
BrC1CCC(Br)C(Br)CCC(Br)C(Br)CCC1Br (stereo not given),,inactive and 25.9 µM (active)
CN1C(=O)c2ccc([N+](=O)[O-])cc2C1=O,2.1% (inactive),
COC(c1ccccc1)(c1ccccc1)[C@H](Oc1nc(C)cc(C)n1)C(=O)O,5.77% (inactive),
Cc1scc2c1N(C(=O)CN1CCN(C)CC1)c1ccccc1NC2=O,4.3% (inactive),
OCCOCCN1CCN(C(c2ccccc2)c2ccc(Cl)cc2)CC1 (stereo not given),,30.2 µM (active)
Nc1nc2ccccc2[nH]1,-0.228% (inactive),
O=C(Cl)c1cccc(C(=O)Cl)c1,,inactive
COc1cc(C(=S)N2CCOCC2)ccc1O,1.02% (inactive),
CC(C)CCOCc1ccccc1,-10.4% (inactive),
CCN(CC)C(=O)Nc1ccc(OCC(O)CNC(C)(C)C)c(C(C)=O)c1 (stereo not given),6.26% (inactive),
CC(COc1ccccc1)N(CCCl)Cc1ccccc1 (stereo not given),,23.7 µM (active) and 15.4 µM (active)
COc1ccc(CCN2CCC(Nc3nc4ccccc4n3Cc3ccc(F)cc3)CC2)cc1,,8.41 µM (active) and 8.82 µM (active)
O=c1n(CC2CO2)c(=O)n(CC2CO2)c(=O)n1CC1CO1 (stereo not given),,944 nM (active) and 217 nM (active)
C=CC(=O)OCCCCCCOC(=O)C=C,,69.4 µM (active) and 24.3 µM (active)
COC(=O)[C@H]1[C@H]2C[C@@H]3c4[nH]c5cc(OC)ccc5c4CCN3C[C@H]2C[C@@H](OC(=O)c2cc(OC)c(OC)c(OC)c2)[C@@H]1OC,,18.8 µM (active) and 24.3 µM (active) and 22.3 µM (active)

Compound,"activity change, negative = cytotoxicity",Potency
c1ccc2c(c1)CCCC2C1=NCCN1 (stereo not given),0.291% (inactive),
CCCOC(=O)c1cc(O)c(O)c(O)c1,,13.3 µM (active) and 27.2 µM (active) and 27.3 µM (active)
NC(Cc1ccc(Cl)cc1)C(=O)O (stereo not given),12.8% (inactive),
O=S(=O)(O)c1ccc2nc(-c3ccccc3)[nH]c2c1,,58.2 µM (active)
O=C(OCc1ccccc1)c1ccc(O)cc1,,61.1 µM (active)
Oc1c(Cl)cc(Cl)c(Cl)c1Cc1c(O)c(Cl)cc(Cl)c1Cl,,8.41 µM (active) and 3.05 µM (active) and 3.86 µM (active)
CN(C)c1ccc(C(=C2C=CC(=[N+](C)C)C=C2)c2ccccc2)cc1,,1.5 µM (active) and 10.9 nM (active)
Cc1ccc(-c2cc(C(F)(F)F)nn2-c2ccc(S(N)(=O)=O)cc2)cc1,,29.8 µM (active) and 54.3 µM (active) and 24.3 µM (active)
[Cl][In]([Cl])[Cl],,inactive
CCCCC/C=C/CC1CC(=O)OC1=O (stereo not given),5.27% (inactive),
CC(C)(C)c1ccccc1,-0.317% (inactive),
Oc1c(Cl)cc(Cl)cc1Sc1cc(Cl)cc(Cl)c1O,,17.3 µM (active) [middle of 4 runs]
Oc1ccc(Cl)cc1Cc1cc(Cl)ccc1O,,16.8 µM (active) and 31.2 µM (active) and 12.2 µM (active)
Nc1cc(S(=O)(=O)O)cc2cc(S(=O)(=O)O)cc(O)c12,,inactive and 61.1 µM (active)
CC(C(O)c1ccc(O)cc1)N1CCC(Cc2ccccc2)CC1 (stereo not given),,0.668 µM (active)
CCOc1ccc2c(c1)C(C)=CC(C)(C)N2,,21.1 µM (active) and 54.2 µM (active) and 15.4 µM (active)
CCc1cc(C(C)(C)C)c(O)c(C(C)(C)C)c1,-3.09% [at 95.1 µM] (inactive),
CC(C)(c1ccccc1)c1ccc(Nc2ccc(C(C)(C)c3ccccc3)cc2)cc1,,inactive and 61.1 µM (active)
CNC1(C)C2CCC(C2)C1(C)C (stereo not given),-6.31% (inactive),
Cc1cc(C2(c3cc(C)c(O)cc3C)OS(=O)(=O)c3ccccc32)c(C)cc1O,,inactive
